PubChem BioAssay AID720567 (Broad Institute, 2013)
Measured potencies and affinities stand elsewhere. A number with no mark means an inactive call. No rule for the calls is given here.

test: toxicity toward HEK293 cells – cell-based, dry powder samples, cytotoxicity control, dose response (AID 720567); conditions: plate reader; series mostly up to 15 µM; activity change, negative = cytotoxicity: at the top concentration

Structure (SMILES)	activity change, negative = cytotoxicity
CCCNS(=O)(=O)c1cccc(C(=O)OCc2cc(=O)oc3cc(OC)ccc23)c1	-7.85%
CC(=O)c1cccc(NC(=O)CSc2ncc(C(=O)Nc3ccccc3)c(=O)n2C)c1	-4.7%
CCOc1ccc(S(=O)(=O)NCc2ccccn2)cc1NC(=O)c1ccccc1F	-25%
CC(=O)N1CCC(=O)c2cc3ccccc3cc21	13.5%
COc1cc(-c2nnc(SCC3(c4ccc(Br)cc4)OCCO3)o2)cc(OC)c1OC	18.2%
O=C1CCN(Cc2ccccc2)c2cc3ccccc3cc21	47.8%
CCCCOc1ccccc1C1CC(=O)NC2=C1C(=O)CCC2 (stereo not drawn)	-19.1%
Cc1cc(C)nc(/N=C(\N)Nc2ccc(OCc3ccccc3)cc2)n1	-3.13%
CCOC(=O)c1ccc(Oc2cc(C)nc(SC)n2)cc1	-26.2%
O=C1CCNc2cc3ccccc3cc21	-12%
Cc1[nH][nH]c(=O)c1C(c1ccc(-c2ccc(Cl)c(Cl)c2)o1)c1c(C)[nH][nH]c1=O	9.38%
COc1ccc2c(COC(=O)c3cccc(S(=O)(=O)NCC(C)C)c3)cc(=O)oc2c1	-5.18%
COc1ccc(-c2nnc(SCc3ccccc3)o2)cc1	-8.12%
Cc1cc(=O)[nH]c(N/N=C/c2cc(C)n(CC(F)(F)F)c2C)n1	-27.8%
Cc1ccc(Oc2ccc(S(=O)(=O)N3CCOCC3)cc2C(N)=O)c(-n2nc3ccccc3n2)c1	-27.3%
CCN(CC)CCCNc1nc2cc(OC)c(OC)cc2c2nc(-c3ccccc3)nn12	-12.8%
Cc1ccc(/C=N/NC(=O)C2COc3ccccc3O2)s1 (stereo not drawn)	-6.12%
COc1ccccc1OCC(=O)NNC(=O)c1ccoc1C	-0.78%
Cc1ccc(C(=O)c2cc([N+](=O)[O-])ccc2N2CCOCC2)cc1C	-18.1%
CCN(CC)CCC(=O)Nc1cccc2c1C(=O)c1ccccc1C2=O	-5.32%
CCN(CC)CCOc1ccc2c(c1)C(=NNC(=O)c1ccccn1)c1cc(OCCN(CC)CC)ccc1-2	-8.53%
Brc1ccc(CSc2nnc(-c3ccccc3)o2)cc1	-7.34%
COc1ccccc1CSc1nnc(-c2ccccc2)o1	-20%
Cc1cnc(NC(=O)c2cc(S(=O)(=O)N(C)C)ccc2N2CCCC2)s1	32.1%
COc1ccccc1-c1nnc(SCc2ccccc2)o1	3.21%
COc1cc(Nc2c3c(nc4ccccc24)CCCC3)cc(OC)c1OC	3.16%
O=C(Cc1ccccc1)c1nnc(-c2ccccc2)o1	77%
Nc1nc(=S)c2ncn([C@@H]3O[C@H](CO)[C@@H](O)[C@H]3O)c2[nH]1	-93.6%
